Measurements reported in the supplement of paper PMC11732987, “Enantioselective OTUD7B fragment discovery through chemoproteomics screening and high-throughput optimisation” (Communications Chemistry, 2025).

Columns and labels:
Assay in all cases: log2 ratio of Biotin-Ahx-Ub-VS probe labelling (fragment/DMSO); higher = less target engagement (more negative = stronger competition), active = hit call of the paper (q ≤ 0.05, log2 ratio ≤ -1)
Conditions in all cases: compound concentration: 200 uM; treatment time: 3 h
[1] = target: T1, USP19 (UniProt O94966)
T1 sequence (whole entry): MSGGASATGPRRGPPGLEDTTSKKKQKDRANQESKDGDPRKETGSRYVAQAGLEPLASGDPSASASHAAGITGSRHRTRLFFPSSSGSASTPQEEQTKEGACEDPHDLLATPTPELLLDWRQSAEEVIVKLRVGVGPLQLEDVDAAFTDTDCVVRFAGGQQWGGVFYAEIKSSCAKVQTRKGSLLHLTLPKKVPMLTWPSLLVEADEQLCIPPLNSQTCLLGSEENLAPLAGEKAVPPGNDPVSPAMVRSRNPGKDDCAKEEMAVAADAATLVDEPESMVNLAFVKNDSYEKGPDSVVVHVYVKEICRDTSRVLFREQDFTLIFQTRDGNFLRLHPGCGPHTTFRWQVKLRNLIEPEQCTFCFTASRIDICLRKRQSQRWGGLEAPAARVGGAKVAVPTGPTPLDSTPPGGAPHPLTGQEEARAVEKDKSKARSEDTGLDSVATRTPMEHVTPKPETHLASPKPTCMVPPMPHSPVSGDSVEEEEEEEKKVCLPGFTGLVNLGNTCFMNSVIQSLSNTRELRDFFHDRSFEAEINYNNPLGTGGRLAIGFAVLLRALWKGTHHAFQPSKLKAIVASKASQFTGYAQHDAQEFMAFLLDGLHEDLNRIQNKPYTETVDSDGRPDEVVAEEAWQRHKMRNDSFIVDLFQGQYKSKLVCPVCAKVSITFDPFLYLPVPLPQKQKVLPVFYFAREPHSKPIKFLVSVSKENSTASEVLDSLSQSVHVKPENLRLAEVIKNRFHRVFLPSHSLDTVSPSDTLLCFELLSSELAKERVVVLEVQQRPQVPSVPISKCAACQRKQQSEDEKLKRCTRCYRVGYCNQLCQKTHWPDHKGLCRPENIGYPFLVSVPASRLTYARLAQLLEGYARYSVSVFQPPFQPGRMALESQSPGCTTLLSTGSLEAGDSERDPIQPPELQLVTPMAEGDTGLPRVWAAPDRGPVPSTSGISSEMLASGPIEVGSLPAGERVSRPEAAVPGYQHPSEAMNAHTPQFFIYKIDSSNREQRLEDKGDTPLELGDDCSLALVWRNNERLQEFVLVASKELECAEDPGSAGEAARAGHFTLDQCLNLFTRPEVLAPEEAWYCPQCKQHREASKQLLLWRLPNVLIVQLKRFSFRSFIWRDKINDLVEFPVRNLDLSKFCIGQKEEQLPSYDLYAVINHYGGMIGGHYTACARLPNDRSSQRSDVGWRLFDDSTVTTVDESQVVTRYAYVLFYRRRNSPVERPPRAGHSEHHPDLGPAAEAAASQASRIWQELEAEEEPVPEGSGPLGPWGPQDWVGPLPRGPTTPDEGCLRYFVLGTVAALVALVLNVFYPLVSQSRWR
Summary of the method: (§1)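 HEK293T lysate, 495 µg per sample in Tris/CHAPS/IGEPAL buffer with protease inhibitors, was treated in triplicate with fragment at 200 µM or vehicle for 3 h and then with Biotin-Ahx-Ub-VS at 0.5 µM final for 1 h. Labelled DUBs were NeutrAvidin-enriched, digested with LysC and trypsin, and run by diaPASEF LC-MS/MS. Spectronaut label-free quantities were global-median-normalised, and values are average log2 fragment/vehicle ratios by unpaired t-test on proteins with ≥2 unique peptides.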

[2] = target: USP24 (UniProt Q9UPU5)
USP24, sequence (Q9UPU5 whole entry): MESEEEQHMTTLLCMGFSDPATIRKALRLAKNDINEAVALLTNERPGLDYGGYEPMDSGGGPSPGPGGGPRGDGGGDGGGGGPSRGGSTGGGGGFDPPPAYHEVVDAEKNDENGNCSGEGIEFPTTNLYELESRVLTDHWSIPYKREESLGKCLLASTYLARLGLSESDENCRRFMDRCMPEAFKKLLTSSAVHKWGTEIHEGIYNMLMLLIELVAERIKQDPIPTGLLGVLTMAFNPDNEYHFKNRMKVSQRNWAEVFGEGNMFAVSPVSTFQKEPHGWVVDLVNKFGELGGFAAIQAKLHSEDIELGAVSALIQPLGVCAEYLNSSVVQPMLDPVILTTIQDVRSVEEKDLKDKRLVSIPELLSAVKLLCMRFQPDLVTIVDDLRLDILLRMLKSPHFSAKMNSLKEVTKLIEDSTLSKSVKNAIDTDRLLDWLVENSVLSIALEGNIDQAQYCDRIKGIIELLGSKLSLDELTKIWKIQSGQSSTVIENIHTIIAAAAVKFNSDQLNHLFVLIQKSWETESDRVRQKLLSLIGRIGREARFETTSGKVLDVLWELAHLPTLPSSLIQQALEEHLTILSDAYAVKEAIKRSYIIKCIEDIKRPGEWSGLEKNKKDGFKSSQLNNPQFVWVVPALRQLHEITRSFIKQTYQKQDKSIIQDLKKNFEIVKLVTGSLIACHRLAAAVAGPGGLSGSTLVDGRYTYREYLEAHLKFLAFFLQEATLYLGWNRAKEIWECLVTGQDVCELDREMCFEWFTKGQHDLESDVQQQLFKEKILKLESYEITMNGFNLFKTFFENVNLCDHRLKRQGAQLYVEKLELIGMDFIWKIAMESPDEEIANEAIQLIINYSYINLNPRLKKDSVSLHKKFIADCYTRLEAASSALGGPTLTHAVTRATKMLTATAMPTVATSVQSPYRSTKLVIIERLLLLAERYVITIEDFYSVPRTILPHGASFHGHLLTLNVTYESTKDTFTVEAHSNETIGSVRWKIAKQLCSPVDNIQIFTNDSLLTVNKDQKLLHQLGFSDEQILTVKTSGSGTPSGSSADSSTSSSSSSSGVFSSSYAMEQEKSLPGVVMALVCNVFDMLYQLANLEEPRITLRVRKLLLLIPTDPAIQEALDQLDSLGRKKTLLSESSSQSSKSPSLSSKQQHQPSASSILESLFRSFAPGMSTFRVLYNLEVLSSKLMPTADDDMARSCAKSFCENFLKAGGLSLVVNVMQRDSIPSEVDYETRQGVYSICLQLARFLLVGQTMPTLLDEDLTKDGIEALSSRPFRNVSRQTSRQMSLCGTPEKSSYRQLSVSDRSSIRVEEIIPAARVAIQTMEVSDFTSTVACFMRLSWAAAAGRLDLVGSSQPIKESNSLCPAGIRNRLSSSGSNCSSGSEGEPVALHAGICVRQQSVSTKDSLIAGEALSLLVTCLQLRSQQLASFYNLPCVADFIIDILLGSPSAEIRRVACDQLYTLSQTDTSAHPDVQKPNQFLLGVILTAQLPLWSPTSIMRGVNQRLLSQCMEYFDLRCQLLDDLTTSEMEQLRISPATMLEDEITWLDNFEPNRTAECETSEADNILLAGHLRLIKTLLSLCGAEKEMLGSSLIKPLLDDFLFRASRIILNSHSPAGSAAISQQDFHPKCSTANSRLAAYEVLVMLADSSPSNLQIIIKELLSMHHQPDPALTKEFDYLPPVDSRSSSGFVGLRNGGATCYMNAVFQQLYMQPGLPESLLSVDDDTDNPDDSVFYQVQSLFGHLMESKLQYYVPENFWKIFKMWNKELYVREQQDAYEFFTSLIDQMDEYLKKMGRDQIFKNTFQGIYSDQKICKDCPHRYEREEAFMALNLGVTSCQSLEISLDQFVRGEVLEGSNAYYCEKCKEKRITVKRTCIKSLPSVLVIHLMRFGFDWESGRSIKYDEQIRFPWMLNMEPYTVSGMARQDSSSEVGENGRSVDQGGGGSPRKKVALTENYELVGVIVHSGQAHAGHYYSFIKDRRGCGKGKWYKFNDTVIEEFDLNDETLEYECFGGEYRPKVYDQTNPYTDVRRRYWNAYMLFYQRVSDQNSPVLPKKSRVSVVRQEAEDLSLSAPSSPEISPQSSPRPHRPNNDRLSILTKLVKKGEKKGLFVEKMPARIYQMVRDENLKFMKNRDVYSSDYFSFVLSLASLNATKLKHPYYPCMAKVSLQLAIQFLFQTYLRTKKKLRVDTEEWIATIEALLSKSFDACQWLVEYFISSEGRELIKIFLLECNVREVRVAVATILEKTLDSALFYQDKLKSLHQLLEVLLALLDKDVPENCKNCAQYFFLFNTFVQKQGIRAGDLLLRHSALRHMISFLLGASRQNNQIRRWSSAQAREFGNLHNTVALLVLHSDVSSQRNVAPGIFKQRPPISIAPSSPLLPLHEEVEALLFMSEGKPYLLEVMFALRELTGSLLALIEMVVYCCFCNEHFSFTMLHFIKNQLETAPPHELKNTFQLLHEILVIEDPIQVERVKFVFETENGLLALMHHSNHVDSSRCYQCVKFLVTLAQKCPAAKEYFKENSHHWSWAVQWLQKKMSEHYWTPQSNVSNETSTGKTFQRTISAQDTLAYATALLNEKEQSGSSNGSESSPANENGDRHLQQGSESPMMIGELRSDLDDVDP
Summary of the method: as §1

[3] = target: T2, USP25 (UniProt Q9UHP3)
T2 sequence (whole entry): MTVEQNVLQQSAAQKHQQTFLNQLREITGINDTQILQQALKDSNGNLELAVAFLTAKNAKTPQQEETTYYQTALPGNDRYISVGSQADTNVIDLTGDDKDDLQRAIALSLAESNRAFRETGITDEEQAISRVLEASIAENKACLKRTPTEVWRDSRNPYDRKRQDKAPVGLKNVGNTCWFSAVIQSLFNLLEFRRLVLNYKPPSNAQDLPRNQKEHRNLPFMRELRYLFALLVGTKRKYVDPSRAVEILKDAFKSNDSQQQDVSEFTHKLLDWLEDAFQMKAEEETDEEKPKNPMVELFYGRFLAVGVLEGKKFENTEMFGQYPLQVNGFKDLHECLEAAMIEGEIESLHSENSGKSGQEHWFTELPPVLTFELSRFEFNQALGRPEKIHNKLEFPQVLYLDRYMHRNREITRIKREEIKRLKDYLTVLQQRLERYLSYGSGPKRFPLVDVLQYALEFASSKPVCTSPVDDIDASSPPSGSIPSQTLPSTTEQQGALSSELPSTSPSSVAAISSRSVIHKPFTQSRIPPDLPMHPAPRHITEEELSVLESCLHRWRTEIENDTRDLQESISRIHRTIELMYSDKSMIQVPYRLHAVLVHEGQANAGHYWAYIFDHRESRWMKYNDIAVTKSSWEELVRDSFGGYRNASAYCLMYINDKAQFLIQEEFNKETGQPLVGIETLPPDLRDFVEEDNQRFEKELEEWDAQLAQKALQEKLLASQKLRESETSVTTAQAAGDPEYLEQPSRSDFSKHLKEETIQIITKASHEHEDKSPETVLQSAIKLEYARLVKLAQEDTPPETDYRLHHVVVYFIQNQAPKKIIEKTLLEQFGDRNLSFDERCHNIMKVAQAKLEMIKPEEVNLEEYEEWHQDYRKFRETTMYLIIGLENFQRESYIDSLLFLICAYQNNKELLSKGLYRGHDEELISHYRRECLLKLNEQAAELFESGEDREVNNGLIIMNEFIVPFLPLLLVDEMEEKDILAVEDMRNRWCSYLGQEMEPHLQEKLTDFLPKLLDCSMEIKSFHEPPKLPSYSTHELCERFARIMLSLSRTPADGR
Summary of the method: as §1

[4] = target: T3, USP28 (UniProt Q96RU2)
T3 sequence (whole entry): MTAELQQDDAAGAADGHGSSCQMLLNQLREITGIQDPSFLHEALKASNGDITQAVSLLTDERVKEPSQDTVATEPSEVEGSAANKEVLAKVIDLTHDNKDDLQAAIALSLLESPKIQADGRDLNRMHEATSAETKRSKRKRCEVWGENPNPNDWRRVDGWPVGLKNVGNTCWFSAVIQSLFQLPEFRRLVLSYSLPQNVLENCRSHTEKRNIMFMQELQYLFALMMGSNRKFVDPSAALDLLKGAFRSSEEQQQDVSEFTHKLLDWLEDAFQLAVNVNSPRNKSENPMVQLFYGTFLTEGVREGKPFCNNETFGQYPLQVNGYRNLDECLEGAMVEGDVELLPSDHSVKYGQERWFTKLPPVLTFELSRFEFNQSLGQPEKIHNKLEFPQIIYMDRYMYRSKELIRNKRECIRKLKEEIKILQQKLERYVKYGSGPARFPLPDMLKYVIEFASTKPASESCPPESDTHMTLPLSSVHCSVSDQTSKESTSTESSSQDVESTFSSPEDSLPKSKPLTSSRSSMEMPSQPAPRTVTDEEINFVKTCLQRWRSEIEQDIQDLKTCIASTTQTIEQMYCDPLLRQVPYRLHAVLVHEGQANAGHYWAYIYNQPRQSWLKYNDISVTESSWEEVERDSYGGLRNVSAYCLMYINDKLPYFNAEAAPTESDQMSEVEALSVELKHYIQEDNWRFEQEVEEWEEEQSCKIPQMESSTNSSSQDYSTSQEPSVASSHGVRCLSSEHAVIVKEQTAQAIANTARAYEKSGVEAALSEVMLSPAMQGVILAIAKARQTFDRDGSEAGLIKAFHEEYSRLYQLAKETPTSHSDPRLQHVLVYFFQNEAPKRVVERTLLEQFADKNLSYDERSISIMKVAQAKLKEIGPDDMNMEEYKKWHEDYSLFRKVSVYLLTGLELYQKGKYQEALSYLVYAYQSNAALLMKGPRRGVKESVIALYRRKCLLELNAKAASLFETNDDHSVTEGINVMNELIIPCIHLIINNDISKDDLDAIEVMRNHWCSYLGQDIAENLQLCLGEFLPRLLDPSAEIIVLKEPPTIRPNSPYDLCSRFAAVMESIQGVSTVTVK
Summary of the method: as §1

Measured: log2 ratio of Biotin-Ahx-Ub-VS probe labelling

NC(=O)C(Cc1ccccc1)NC(=O)CCl (centres undefined)
inactive: [1] -0.0793 | [2] -0.0605 | [3] -0.291 | [4] -0.39
